A selection: hits, their analogues and other compounds. The true share with any hit is near 5.4%.
Beta apoptosis = blocks beta cell apoptosis; protection from apoptosis, % (concentration not given with the values); hit rate 0.8% among 300,000; INS-1E cytokine-induced death, ATP luminescence, 48 h; percent of positive-control rescue, neutral wells zero;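 active = Every replicate reaches about 75%, or at least half do and their mean reaches it too, limit read from the data; inconclusive = At least half of replicates reach the limit but their mean does not; inactive = Under half of replicates reach the limit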;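 note: 0% = cytokine-treated negative control wells and 100% = positive control rescue; higher means more ATP so stronger rescue from cytokine killing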
SKKanGAS inh = inhibitors of SKKanGAS S. pyogenes growth in kanamycin (SK-promoter or general growth effect). hit rate 1.3% among 300,000. inhibition, % at 7.5 µM. BacTiter-Glo, 6 h;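 active = mean replicate score, as percent of positive control median, at least 50; inconclusive = mean below 50 but one replicate at or above 50; inactive = mean and every replicate below 50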;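 note: strain carries kanamycin resistance gene driven by streptokinase promoter and grows in 40 µg/ml kanamycin; loss of luminescence reflects streptokinase promoter inhibition or plain growth inhibition; 0% = median of DMSO wells and 100% = positive control at its reference dose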
MPTP inh = blocks calcium-induced mitochondrial swelling. hit rate 1.4% among 360,000. inhibition, % at 10 µM. isolated mouse mitochondria, Ca2+ swelling absorbance, 30 min;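 active = inhibition of 50% or more, scaled per plate between neutral and stimulator controls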;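 note: 0% = DMSO wells given calcium and 100% = 1 mM EGTA wells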
CSC inhib = blocks cancer stem cells. cancer stem cell-like cells viability, luminescence. inhibition, % at 7.5 µM. hit rate 1.1% among 300,000. AID 2717; in the data active = inhibition above about 75%; inconclusive = no clear call, values can overlap the other calls; tested in HMLE shEcad cells
Calb FLC = C. albicans growth modulation with fluconazole; C. albicans CaCi-2 (fluconazole-resistant clinical isolate) + fluconazole, Alamar Blue growth, 48 h; growth inhibition, % (no concentration beside the values); hit rate 0.57% among 300,000;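 active = growth inhibition above about 58% in most replicates, limit read from the data, passing the limit was not always enough; inconclusive = exactly half the replicates above a set limit; inactive = most replicates below a set limit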;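 note: all wells also contain fluconazole at 8 µg/ml as a sub-toxic cotreatment; 0% = median of DMSO wells and 100% = median of geldanamycin control wells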
Mdm2-MdmX inh = inhibitors of human Mdm2/MdmX interaction; AID 485346; SaOS-2 split-luciferase Mdm2/MdmX complementation, luminescence; hit rate 3% among 330,000; O15151+Q00987; inhibition, % at 8 µM;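 active = inhibition of at least 50% at 8 µM in the primary screen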
Mdm2 MdmX conf = human Mdm2/MdmX binding inhibition, confirmed | shares compounds with Mdm2-MdmX inh | luminescent assay | inhibition, % at 8 µM | hit rate 55% among 10,000; in the data active = inhibition above about 40%
FLuc counter = counter-screen for Mdm2/MdmX inhibitors: full-length luciferase. shares compounds with Mdm2-MdmX inh. SaOS-2 full-length luciferase counterscreen, luminescence. inhibition, % at 8 µM. hit rate 77% among 6,200. AID 504607;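 active = mean inhibition at 8 µM reaching about 37%, which flags the compound as non-specific, limit read from the data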;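 note: p53-null SaOS-2 cells with luciferase driven by a doxycycline-inducible promoter; compound on cells about two nights before reading with doxycycline added after day one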
MPTP counter = mitochondrial membrane potential, counter-screen; isolated mitochondria, Rhodamine 123 fluorescence; AID 624504; inhibition, % at 10 µM; shares compounds with MPTP inh; hit rate 78% among 5,000; in the data active = inhibition above about 22%;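 note: 0% = DMSO vehicle and 100% = positive control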
MPTP abs DR = dose response confirmation of mitochondrial permeability transition pore inhibitors | shares compounds with MPTP inh | isolated mitochondria swelling, absorbance | IC50, µM | hit rate 58% among 780 | AID 651561; in the data active = IC50 below about 20 µM
MPTP counter DR = active in counter-screen for permeability transition pore inhibitors; shares compounds with MPTP inh; isolated mitochondria counterscreen, fluorescence read-out; IC50, µM; hit rate 49% among 780; AID 651564; in the data active = IC50 below about 80 µM
* hit, by the source's call; ! = a repeat was not active.

For CCCCn1c(NC(=O)c2ccccc2Cl)c(C#N)c2nc3ccccc3nc21 the results were Beta apoptosis 18.6, SKKanGAS inh 39.4, MPTP inh 96.2*, CSC inhib 58.9, Calb FLC -1.5, Mdm2-MdmX inh 57.7*, Mdm2 MdmX conf 23.5 and MPTP counter 69.7*.
`O=c1c2ccccc2nc(N/N=C/c2c(O)ccc3ccccc23)n1O` gave Beta apoptosis 98.1*, SKKanGAS inh 29.3, MPTP inh 52.3*, CSC inhib 111.6*, Calb FLC 106.1*, Mdm2-MdmX inh 71.2*, Mdm2 MdmX conf 68.4*, FLuc counter 35.9 and MPTP counter -19.4.
`CC(=O)n1c(=O)c2ccccc2c(=O)n1-c1ccccc1` gave Beta apoptosis -0.1, SKKanGAS inh -0.4, MPTP inh -0.7, CSC inhib -10.8, Calb FLC 5.5 and Mdm2-MdmX inh 15.0.
Screening CN1CCN(CCCN2c3ccccc3Sc3ccc(Cl)cc32)CC1 returned Beta apoptosis 3.0, SKKanGAS inh 6.2, MPTP inh 91.9*, CSC inhib 93.7*!, Mdm2-MdmX inh 54.1*, Mdm2 MdmX conf 31.9 and MPTP counter -18.6.
`CC(C)S(=O)(=O)c1csc(NC(=O)Nc2cc(Cl)ccc2Cl)c1Cl` gave Beta apoptosis 21.8, SKKanGAS inh 58.2*, MPTP inh 86.1*, CSC inhib 65.6, Calb FLC -24.0, Mdm2-MdmX inh 61.6*, Mdm2 MdmX conf 38.2, FLuc counter 93.3* and MPTP counter 76.1*.
Screening S=C(Nc1cc(Cl)cc(Cl)c1)NC1CCN(Cc2ccccc2)CC1 returned Beta apoptosis -5.9, SKKanGAS inh 15.8, MPTP inh 53.9*, CSC inhib 75.0*, Calb FLC -7.0, Mdm2-MdmX inh 95.4*, Mdm2 MdmX conf 34.0 and MPTP counter 89.3*.
COc1cc(CNCCc2ccc(S(N)(=O)=O)cc2)ccc1OCc1ccc(Cl)cc1 was read as Beta apoptosis 22.8, SKKanGAS inh -2.9, MPTP inh 50.0*, CSC inhib 29.1, Calb FLC 0.3, Mdm2-MdmX inh 53.5*, Mdm2 MdmX conf 40.1*, FLuc counter 68.6*, MPTP counter 7.2, MPTP abs DR 3.86* and MPTP counter DR 14.7*.
Screening N=c1c2c(-c3ccccc3)c(-c3ccccc3)n(Cc3ccccc3)c2ncn1CCCn1ccnc1 returned Beta apoptosis 3.7, SKKanGAS inh -8.0, MPTP inh 55.5*, CSC inhib 37.5, Calb FLC 1.0, Mdm2-MdmX inh 100.3*, Mdm2 MdmX conf 90.0*, FLuc counter 10.0 and MPTP counter 0.8.
CC1=C(C(=O)OCc2ccccc2)C(c2cccnc2)c2c(n(C)c(=O)n(C)c2=O)N1 (stereo unspecified) was read as Beta apoptosis -4.5, SKKanGAS inh 0.6, MPTP inh 0.3, CSC inhib -2.0, Calb FLC -9.6 and Mdm2-MdmX inh 17.9.
For O=C(NCCCN1CCOCC1)c1ccc(Cl)c([N+](=O)[O-])c1 the results were Beta apoptosis -3.9, SKKanGAS inh -5.2, MPTP inh 1.4, CSC inhib -15.1, Calb FLC 3.0 and Mdm2-MdmX inh 19.0.
For CCOc1ccc2c(C)nc(NC3=NC(C)(C)C=C(C)N3)nc2c1 the results were Beta apoptosis -0.9, SKKanGAS inh -1.1, MPTP inh 58.7*, CSC inhib 25.4, Calb FLC -2.1, Mdm2-MdmX inh 50.4*, Mdm2 MdmX conf 33.9, MPTP counter 6.0, MPTP abs DR inactive and MPTP counter DR 7.66*.
`Cc1ccc(NC(=O)CN(c2ccccc2)S(=O)(=O)N(C)C)cc1` gave Beta apoptosis -2.9, SKKanGAS inh 4.4, MPTP inh 5.5, CSC inhib -10.5, Calb FLC -0.2 and Mdm2-MdmX inh -10.8.
COc1ccc(-c2csc(/C(C#N)=C\c3ccc(O)c([N+](=O)[O-])c3)n2)cc1OC was read as Beta apoptosis 19.9, SKKanGAS inh 94.7*, MPTP inh 98.9*, CSC inhib 44.7, Calb FLC 15.7, Mdm2-MdmX inh 53.2*, Mdm2 MdmX conf 47.3*, FLuc counter 62.0* and MPTP counter 49.8*.
For CC(=O)O[C@]1(C(C)=O)CC[C@H]2[C@@H]3C[C@H](C)C4=CC(=O)CC[C@]4(C)[C@H]3CC[C@@]21C the results were Beta apoptosis 3.9, SKKanGAS inh -3.8, MPTP inh -1.1, CSC inhib 3.4 and Mdm2-MdmX inh 16.1.
For CCN(CC)CCN(C(=O)c1ccc2c(c1)CCCC2)c1nc2cc(OC)c(OC)cc2s1 the results were Beta apoptosis 1.2, SKKanGAS inh -3.8, MPTP inh 2.2, CSC inhib -3.1, Calb FLC 3.9, Mdm2-MdmX inh 52.6*, Mdm2 MdmX conf 46.4* and FLuc counter 36.8*.
CC(C)NC(=O)C1(C)CCN1C(=O)c1cccc(Cl)c1 (stereo unspecified) was read as MPTP inh -0.4.
For COc1ccc(-c2cc(C3CCN(c4ccc(C(C)=O)cc4[N+](=O)[O-])CC3)[nH]n2)cc1 the results were Beta apoptosis 3.2, SKKanGAS inh 83.5*, MPTP inh 83.8*, CSC inhib 75.9*, Calb FLC -7.1, Mdm2-MdmX inh 51.8*, Mdm2 MdmX conf 46.4*, FLuc counter 51.4* and MPTP counter 80.8*.
`COc1cccc(CNCCc2c[nH]c3ccccc23)c1OCc1ccccc1` gave Beta apoptosis 15.1, SKKanGAS inh 25.2, MPTP inh 85.2*, CSC inhib 26.2, Calb FLC -1.3, Mdm2-MdmX inh 53.6*, Mdm2 MdmX conf 24.9 and MPTP counter 59.8*.
OC(COc1c(F)cc(Br)cc1F)CN1CCOCC1 (stereo unspecified) was read as Beta apoptosis -0.8, SKKanGAS inh 4.9, MPTP inh -0.8, CSC inhib -5.9, Calb FLC -14.7 and Mdm2-MdmX inh -8.6.
COc1cc(/C=C(/C#N)c2nc3ccccc3[nH]2)ccc1OCc1ccc(C(=O)O)o1 was read as Beta apoptosis 2.5, SKKanGAS inh 4.5, MPTP inh -1.4, CSC inhib 5.0, Calb FLC -4.6 and Mdm2-MdmX inh 11.0.
COc1ccccc1NC(=O)Cn1nnc(C(=O)NCc2cccs2)c1N was read as SKKanGAS inh -9.3, MPTP inh 1.8, CSC inhib 54.0, Calb FLC 4.3, Mdm2-MdmX inh 55.6*, Mdm2 MdmX conf 63.8* and FLuc counter 67.6*.

Screening results: PubChem, several laboratories
